Data published in PubChem BioAssay (NCI).
This is part of a sample that, as a whole, favours compounds with a hit. Of some 83,000 tested, about 20% had one in any assay.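 Step 1: grow cells in 96-well plates. Step 2: add test compound at a single concentration. Step 3: incubate 48 h. Step 4: record percent growth.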 A number with no mark means an inactive call. Calls of active or inactive are those of the source. How the source made its calls: active means growth percent below 10; inactive means the rest.

System: HL-60(TB) leukemia
Assay: NCI-60 one-dose screen, 48 h (100 = growth as untreated, 0 = no growth, -100 = all killed)
Conditions: 10 µM unless noted

| Compound | growth |
| --- | --- |
| COC(=O)Nc1ccc(-c2nc(-c3cccc(OC)c3)c(-c3ccnc(Br)c3)[nH]2)cc1 | 44.2% |
| CC(=O)n1c2ccccc2c2ccccc21 | 104% |
| CCN(CC)CCCC(C)Nc1c2ccc(C)cc2nc2ccc(OC)cc12 (stereo not drawn) | 11.4% |
| Nc1nn(C(=O)Nc2ccc(Cc3ccccc3)cc2)c2ccc(Cl)cc12 | 24.9% |
| CC1CCCC(C(=O)O)C1C(=O)O (stereo not drawn) | 81.8% |
| CCOc1ccc(N2C(N)=NC(N)=NC2(C)C)cc1 | 16.4% |
| CCOC(=O)CNC | 97.3% |
| CCCCCCCCCCCCCCCCOc1ccccc1NC(=O)CC(C)=O | 98% |
| C#CCNC(=O)CC[C@]1(C)[C@H]2CC[C@@H]3[C@@H]([C@@](C)(O)CCC=C(C)C)CC[C@@]3(C)[C@]2(C)CC[C@H]1C(=C)C | -41% [100 µM] (active) |
| Cc1sc2ncn(CC(=O)Nc3ccc(S(N)(=O)=O)cc3)c(=O)c2c1C | 103% |
| O=C1NCN(CCO)CN1 | 97.5% |
| CCCc1cc(=O)n2c(C(=O)Nc3ccccc3OC)c(C(=O)Nc3ccc(F)cc3)sc2n1 | 47.1% [30 µM] |
| N#Cc1cc2[nH]c3ccc(OC(F)(F)F)cc3c2oc1=O | 99.8% |
| CCOc1ccccc1C(=O)N1CCN(c2cc(Cl)cc(Cl)c2)CC1 | -59% (active) |
| COc1ccc(C2=CN3CC=CCC3CC2=O)cc1 (stereo not drawn) | 110% |
| Cc1cc(C(C)(C)C)cc(C)c1Br | 108% |
| CCN(CC)CC(O)COc1c(Br)c(Br)c(Br)c2c1OC(C)(C)C2 (stereo not drawn) | 14% |
| O=C(CC(O)c1ccncc1)c1ccccc1 (stereo not drawn) | 100% |
| CCOc1nc(-c2ccccc2)cc2c(O)c(C(=O)NN)[nH]c(=O)c12 | 151% |
| COCCNC1=C(Cl)C(=O)c2ccccc2C1=O | 110% |
| CS(=O)CCCCCN=C=S (stereo not drawn) | -33.9% (active) |

| Compound | growth |
| --- | --- |
| OC(CNC1CCCCC1)Cn1c2ccc(I)cc2c2cc(I)ccc21 (stereo not drawn) | 93.7% |
| Cc1ccc2oc(=O)cc(/C(=C3/C=CC=N3)c3ccc[nH]3)c2c1 | -13.6% (active) |
| CCN(CC)CCCC(C)Nc1c(-c2ccccc2)cnc2cc(Cl)ccc12 (stereo not drawn) | 56.3% |
| FC(F)c1nc2ccccc2n1-c1nc(N2CCOCC2)nc(N2CCOCC2)n1 | 15.1% |
| CCCCCCCCc1ccc(OCCOCC[N+](C)(C)CC)cc1 (tested in a mixture with another compound) | 2.54% (active) |
| COc1cc(C2C3=C(COC3=O)Nc3cc4c(cc32)CCC4)cc2c1OCO2 (stereo not drawn) | 10.4% |
| COc1ccc(-c2csc(NC(=O)CO[N+](=O)[O-])n2)cc1 | 107% |
| COc1cc(/C=C2\C(=O)N(CCCOc3cc(O)c4c(=O)cc(-c5ccccc5)oc4c3)c3ccccc32)cc(OC)c1O | 47.2% |
| COc1ccc(CNc2c3ccccc3nc3ccc(OC)cc23)cc1 | -20.7% (active) |
| O=[N+]([O-])c1ccc(Oc2cc(Cl)c(Cl)cc2Cl)c(C(F)(F)F)c1 | 104% |
| O=Nc1ccc(O)c2ccccc12 | -3.12% (active) |
| COc1cc(/C=C/C(=O)c2ccc(Nc3nc(NCCO)nc(N4CCOCC4)n3)cc2)cc(OC)c1OC | -28.6% (active) |
| CCC1(c2ccccc2)Oc2ccccc2-n2c(C#N)c3ccccc3c2C1=O (stereo not drawn) | 92.8% |
| Oc1cccc(-c2nc(-c3n[nH]c(=S)n3-c3ccccc3)cc3c2[nH]c2ccccc23)c1 | 4.29% (active) |
| COc1ccc2c(ccc[n+]2C)c1 | 132% |
| CCCc1cc(=O)oc2c(C(=O)CC(C)C)c(O)c(CC=C(C)C)c(O)c12 | 2.72% (active) |
| Cc1ccc(O)c(NC(=O)c2ccc(CNc3ccnc(C(F)(F)F)c3)cc2)c1 | 9.24% (active) |
| COc1ccc(-c2nc(N3CCCC3=O)sc2Br)cc1OC | 101% |
| Nc1ccc(-c2cc3c(Nc4ccc(Oc5cccc(C(F)(F)F)c5)c(Cl)c4)ncnc3s2)cc1 | 54.9% |
| CCN(CC)CCCC(Nc1c2ccc(Cl)cc2nc2ccc(OC)cc12)c1ccc(Cl)cc1 (stereo not drawn) | -16.2% (active) |
| Cc1nc2cc(O)c(O)cc2cc1Oc1ccc(NC(=O)Nc2ccc(Cl)c(Cl)c2)cc1 | 96.8% |

| Compound | growth |
| --- | --- |
| C=C(C)[C@@H]1CC[C@]2(COCCCNCCCN)CC[C@]3(C)[C@H](CC[C@@H]4[C@@]5(C)CC[C@H](OCCCN)C(C)(C)[C@@H]5CC[C@]43C)[C@@H]12 | 48.2% |
| CCOC(=O)CCN(CCC(=O)OCC)c1ccccc1 | 104% |
| COC(=O)/C=C1/SC(N2N=C(c3cccs3)CC2c2ccc(F)cc2)=NC1=O (stereo not drawn) | -7.95% (active) |
| CC(=O)O[C@H]1CC[C@@]2(C)C(=CC[C@@H]3[C@@H]2CC[C@]2(C)C(Cl)=C(c4nc5ccc(Cl)cn5c4NC(C)(C)C)C[C@@H]32)C1 | 91.9% |
| Cn1c(-c2ccccc2)cc(=O)cc1-c1ccccc1 | 99.8% |
| COc1cccc(C(=O)NNC(=O)c2cccc3ccccc23)c1 | 97.8% |
| Cc1ccc(NC(=O)c2sc3nc(C)c(Br)c(C)c3c2N)cc1 | 95.2% |
| CCSCC1CC(O)(c2ccccc2)C(c2ccccc2)C(c2ccc(F)cc2)O1 (stereo not drawn) | -12.5% (active) |
| COc1cc(C2CC(c3ccc(Nc4nc(Nc5ccc(Cl)cc5)nc(Nc5ccc(Cl)cc5)n4)cc3)=NN2C(C)=O)cc(OC)c1OC (stereo not drawn) | 95.2% |
| c1ccc(-c2cc3n4c(-c5ccccc5)nn(-c5ccccc5)c4cnc-3n2)cc1 | 120% |
| O=C(CSc1nnc(-c2cc(-c3ccccc3)nc3ccccc23)o1)c1ccc(Br)cc1 | 99.4% |
| COc1cc2c(=O)n(CCN)c3c4cc5c(cc4ccc3c2cc1OC)OCO5 | -64.9% (active) |
| O=C(C1CCC1)N1N=C(c2ccc(-n3ccc(C(F)(F)F)n3)cc2)CC1c1ccc[nH]1 (stereo not drawn) | 97.8% |
| O=C(Nn1c2c(sc1=NC1CC1)C(=O)c1ccccc1C2=O)c1cc2ccc1CCc1ccc(cc1)CC2 | 2.39% (active) |
| O=Cc1ccc(F)cc1 | 103% |
| C/C(=C(\c1ccc(OCCN2CCCCCC2)cc1)c1ccc(OC(=O)Cc2ccccc2)cc1)c1ccc(Cl)cc1 | -60% (active) |
| N#C/C(=C\c1ccc2c(c1)OCO2)c1ccccc1 | 62% |
| Cn1ccc(Nc2nccc(Oc3ccc(C(=O)Nc4cccc(F)c4)c(Cl)c3)n2)c1 | 95.4% |
| CC1=C2[C@@H](CC1)[C@]1(C)O[C@@](C3CCNCC3)(C[C@H]1OC(=O)CO)[C@H]2OC(=O)/C=C/c1ccccc1 | 97.1% |
| CCCCC(CC)CN=C(N)NC(N)=NCCCCCCN=C(N)NC(N)=NCC(CC)CCCC (stereo not drawn) | -76.8% (active) |
| C#CCNC(=O)[C@]1(C)CC[C@]2(C)CC[C@@H]3C(=CC[C@H]4[C@@]3(C)CC[C@H]3C(C)(C)C(=O)CC[C@]43C)[C@@H]2C1 | 56.2% |

| Compound | growth |
| --- | --- |
| Cc1ccc(C(c2c(O)c3cc(Br)ccc3[nH]c2=O)c2c(O)c3cc(Br)ccc3[nH]c2=O)cc1 | 92.2% |
| COc1c(C(C)=O)c(OCCCCOc2c(C(C)=O)c(OC)c3ccoc3c2OC)c(OC)c2occc12 | 57.4% |
| Cc1cc(N2CCOCC2)nc(NCc2cc(Nc3ccnc4cc(Cl)ccc34)ccc2F)n1 | -54.2% (active) |
| COc1ccc(/C=C2\Cc3c(Br)cccc3C2=O)c(OC)c1 | 89.2% |
| COc1cc2ncnc(Nc3ccc(OCc4cccc(F)c4)c(Cl)c3)c2cc1NC(=O)C1CCCC1 | 99% |
| CSc1ccc2c3c(n(CCCn4ccnc4)c(=O)c2c1)-c1ccccc1C3=O | 15.5% |
| CCN1CCN(c2nc(C)cc(N(CCNc3ccnc4cc(Cl)ccc34)Cc3ccc4c(c3)OCO4)n2)CC1 | -57.7% (active) |
| COc1cccc(/C=C\C(=O)c2ccccc2)c1 | 43.9% |
| CCN(CC)CCOc1ccc(Nc2ncc3cc(-c4ccc(O)cc4)c(=O)n(C)c3n2)cc1 | 40.2% |
| CCN(CC)CCC(CNc1ccnc2cc(Cl)ccc12)c1ccc(O)cc1 (stereo not drawn) | -1.95% (active) |
| COc1cc(OC)c2c(=O)cc(-c3ccccc3)oc2c1 | 72% |
| C=C(C)[C@@H]1CC[C@]2(COCCC#N)CC[C@]3(C)[C@H](CC[C@@H]4[C@@](C)(CCCNCCC#N)[C@H](C(=C)C)CC[C@]43C)[C@@H]12 | -16.2% [100 µM] (active) |
| CC1(C)OC2=C(CC1Br)C(=O)C(=O)c1ccccc12 (stereo not drawn) | -8.14% (active) |
| C=C(C)[C@@H]1CC[C@]2(C(=O)N3CCNCC3)CC[C@]3(C)[C@H](CC[C@@H]4[C@@](C)(CCC(=O)N5CCNCC5)[C@H](C(=C)C)CC[C@]43C)[C@@H]12 | 61% |
| C[C@]12O[C@H](C[C@]1(O)CO)n1c3ccccc3c3c4c(c5c6ccccc6n2c5c31)CNC4=O | -32.7% (active) |
| Nc1nc2ncc(CNc3ccc(C(=O)NC(CCC(=O)NC(CCC(=O)NC(CCC(=O)NC(CCC(=O)NC(CCC(=O)O)C(=O)O)C(=O)O)C(=O)O)C(=O)O)C(=O)O)cc3)nc2c(=O)[nH]1 (stereo not drawn) | 93.5% |
| COc1ccc(NC(=S)Nc2ccccn2)cc1 | 84.9% |
| C=C1C(=O)O[C@H]2[C@H]1CC/C(Cn1cc(Cc3c[nH]c4ccccc34)nn1)=C\CC[C@@]1(C)O[C@@H]21 | -49.1% (active) |
| C=C1C(=O)O[C@H]2[C@H]1CC/C(C(=O)NCCCCCCCCNC(=O)/C1=C/CC[C@@]3(C)O[C@H]3[C@H]3OC(=O)C(=C)[C@@H]3CC1)=C\CC[C@@]1(C)O[C@@H]21 | 6.59% (active) |
| CN(C)c1ccc(/C=C/C(=O)c2ccc(Nc3nc(Nc4ccc(F)cc4)nc(Nc4ccc(Cl)cc4)n3)cc2)cc1 | -70.5% (active) |
